One assay deals with RARg homodimer (NR concentration 270 nM). Put plainly: PBM binding z-score (relative to random genomic background probes); higher = stronger binding; sequences stand for … in GC…GCGATTGACAGCGTAGAATGAAGG
In a few lines: (§1)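 Regression normalization was applied to scanned fluorescence from custom Agilent 4×180K protein-binding microarrays. Before scanning, arrays were incubated 1 h with ligand-free nuclear receptor dimers, and binding was detected with antibodies against each partner (one per run). Binding z-scores use the random background probes as reference.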
GCGACTGGGCCATCAGCAGGTTACCATAACTTAA gave a PBM binding z-score of 0.0324.
Consider CCGACTGGGGCCGAAAGGTTACCATACCATCCGG, for which the PBM binding z-score turned out to be 1.28.
The sequence GCTCGGAGGACAACGTCAGAGCTTTGTCCGTAGA returned a PBM binding z-score of 0.158.
Consider TCATATTGGTAAAGGTGAAAGTCGAACGATATGA, for which the PBM binding z-score is 0.994.
TGAATGAGGTTCAAGATCAGGGAACGTGGCGTCG displayed a PBM binding z-score of 0.706.
On the same count and under the same terms, the figure for TAGCCTAGGTCATTCAGGGGCCAGGATAGAAAGC is 4.6.
The sequence AGTCAAAGTTCATCTAGGTAATGTAAGATATGCT had a PBM binding z-score of 6.17.
The sequence CGAACTAGGTCACTGACAGGACAGTGAATAGTAA gave a PBM binding z-score of 4.99.
On the same count and under the same terms, with GATACAGGGTCAGCTAGAGGCTAGAGTATGGAAA the figure was 4.56; with TCTAGCAGGCCAGAGGGTAACTCAAGAGGTACGG, 0.174.
As for ATCTCTAGGTAGAGTTCAGTGAAAGATCGATAGA, the PBM binding z-score turned out to be 1.55.
Consider TGAATGAGGTTAAAGTTCAGGGAACGTGGCGTCG, for which the PBM binding z-score came out at 2.66.
Sequence TCTATTAGATGATTAGGGCAACCGAAACAGCGGA registered a PBM binding z-score of 0.575.
The sequence ATATGTAGGTTAAGGGTCATTCTGGTTGGTTCGC returned a PBM binding z-score of 3.2.
Same read-out and setting: with CGTCCAAGGTCAAAGTTCAGTGAAGAGATGACGG the figure was 7.1.
GTTCGGAGGACAAGGTCAGAGCTTTGTCCGTAGA: the PBM binding z-score was 3.51.
Consider TCGAGTAGGGTACCAATGGGGCATTCAGCTTTCT, for which the PBM binding z-score is -0.439.
As to CGAACTAGGTCAAGAACAGTGAATCTCCGCACGC, the PBM binding z-score was 4.
The sequence TCTTGTAGAGCAAAGGTTAAGAAAGCCGAAGCCT registered a PBM binding z-score of 0.586.
On the same count and under the same terms, with CCGACTGGGCCAAAAAGGTCATTGATGCCGATAA the figure was 3.5.
Still for that read-out and setting: the figure for AAAATGAGGTTACCAAAGATCAGGGAAACGCTTG is 1.81.
On the same count and under the same terms, with TCATATAGGTAAACAGGGGAAAGTCCGTAAGTTA the figure was 0.0765.
In turn, CCAGAAAGGTGAGAAGGTAACTCAGCCTCGATTA had a PBM binding z-score of 1.91.
For the sequence GCTTACGGGTCAAAGGTTATTGCATGAATAGAAT, the PBM binding z-score was found to be 4.49.
Take CAAACTAGGTCAAATGTCAAAGTCGAGCCAACCA: the PBM binding z-score is 5.17.
On the same count and under the same terms, the figure for CGAACTAGGTCATCCAGGACAGCGAATACATTGA is 4.81; for TCATATAGGTAAACAGGTGACAGTCCGTAAGTTA it is 0.419.
GCAGACAGGTGAAACGCAGGTAACACAGGGTGGC: the PBM binding z-score amounted to 0.467.
Turning to AGAATGAGCTTATACGTAGATCAGGGAAGAAAGT, the PBM binding z-score is -0.0616.
As to TCTGCTAGGTCAGTTGGTAAGCTAACGAGCTGCC, the PBM binding z-score was determined as 3.32.
On the same count and under the same terms, the figure for TCTATTAGTTGATGGGCAACCGACGAGTCCGTTT is -0.0889.
In the case of ACTACTTGGTCAGCTGAGGTCACACACAATTCGG, the PBM binding z-score was 4.38.
As to ATCGAAAGGTCGAGCTGAGTATAGAGAAAGGGAA, the PBM binding z-score amounted to 3.96.
In turn, TCTGCTAGGTCAGTTGGTCACCTAACGAGCTGCC showed a PBM binding z-score of 3.79.
The same measure, in the same setting: with CCGACTGGGGCATAAGGTTAGCATAAGCCAGCCC the figure was 0.69; with CGAACTAGGTTAGAACAGGACAGTGAAGGATGAT, 0.607; with ATACCCAGGTGATCGTGAGGTCGTTGATACTAAC, 0.63.
Still for that read-out and setting: the figure for TAGCCTAGGGCATGCGGGCCAGTATAGTGTCGGC is 0.455; for ATATGTAGGTTAGCTGTGGTCATTCAGACTAGGC it is 0.985; for TCTAGCAGGCCAGAGAGTCACTCAAGAGGTACGG it is -0.0814.

Another assay relates to RXRa DBDmut IVT, anti-RXR (DBD mutation: RXRa K156A/R161A, NR concentration 90 nM). The description is as above. In a few lines:
as §1
On to GCGACTGGGCCATCAGCAGGTTACCATAACTTAA, for which the PBM binding z-score is -0.654.
As for CCGACTGGGGCCGAAAGGTTACCATACCATCCGG, the PBM binding z-score is -0.679.
Same read-out and setting: the figure for GCTCGGAGGACAACGTCAGAGCTTTGTCCGTAGA is 0.00939; for TCATATTGGTAAAGGTGAAAGTCGAACGATATGA it is 0.405; for TGAATGAGGTTCAAGATCAGGGAACGTGGCGTCG it is 2.14.
With TAGCCTAGGTCATTCAGGGGCCAGGATAGAAAGC, the PBM binding z-score was 1.8.
Consider AGTCAAAGTTCATCTAGGTAATGTAAGATATGCT, for which the PBM binding z-score was 4.52.
Regarding CGAACTAGGTCACTGACAGGACAGTGAATAGTAA, the PBM binding z-score turned out to be 1.48.
Sequence GATACAGGGTCAGCTAGAGGCTAGAGTATGGAAA registered a PBM binding z-score of 0.988.
Same read-out and setting: the figure for TCTAGCAGGCCAGAGGGTAACTCAAGAGGTACGG is -0.0485.
ATCTCTAGGTAGAGTTCAGTGAAAGATCGATAGA came in with a PBM binding z-score of 2.18.
Same read-out and setting: the figure for TGAATGAGGTTAAAGTTCAGGGAACGTGGCGTCG is 1.93; for TCTATTAGATGATTAGGGCAACCGAAACAGCGGA it is 1.02; for ATATGTAGGTTAAGGGTCATTCTGGTTGGTTCGC it is 2.17.
In turn, CGTCCAAGGTCAAAGTTCAGTGAAGAGATGACGG had a PBM binding z-score of 4.25.
The same measure, in the same setting: the figure for GTTCGGAGGACAAGGTCAGAGCTTTGTCCGTAGA is 0.7; for TCGAGTAGGGTACCAATGGGGCATTCAGCTTTCT it is -0.161.
CGAACTAGGTCAAGAACAGTGAATCTCCGCACGC gave a PBM binding z-score of 1.65.
As for TCTTGTAGAGCAAAGGTTAAGAAAGCCGAAGCCT, the PBM binding z-score was -0.181.
The same measure, in the same setting: with CCGACTGGGCCAAAAAGGTCATTGATGCCGATAA the figure was 0.66; with AAAATGAGGTTACCAAAGATCAGGGAAACGCTTG, 1.54.
For the sequence TCATATAGGTAAACAGGGGAAAGTCCGTAAGTTA, the PBM binding z-score amounted to 1.97.
On the same count and under the same terms, the figure for CCAGAAAGGTGAGAAGGTAACTCAGCCTCGATTA is 0.256; for GCTTACGGGTCAAAGGTTATTGCATGAATAGAAT it is 2.83.
For the sequence CAAACTAGGTCAAATGTCAAAGTCGAGCCAACCA, the PBM binding z-score worked out at 2.58.
Regarding CGAACTAGGTCATCCAGGACAGCGAATACATTGA, the PBM binding z-score turned out to be 2.19.
The sequence TCATATAGGTAAACAGGTGACAGTCCGTAAGTTA registered a PBM binding z-score of 1.37.
With GCAGACAGGTGAAACGCAGGTAACACAGGGTGGC, the PBM binding z-score is -0.772.
With AGAATGAGCTTATACGTAGATCAGGGAAGAAAGT, the PBM binding z-score was -0.769.
Take TCTGCTAGGTCAGTTGGTAAGCTAACGAGCTGCC: the PBM binding z-score came to 0.399.
The sequence TCTATTAGTTGATGGGCAACCGACGAGTCCGTTT had a PBM binding z-score of 1.49.
Sequence ACTACTTGGTCAGCTGAGGTCACACACAATTCGG returned a PBM binding z-score of 1.76.
The sequence ATCGAAAGGTCGAGCTGAGTATAGAGAAAGGGAA returned a PBM binding z-score of 0.849.
In turn, TCTGCTAGGTCAGTTGGTCACCTAACGAGCTGCC came in with a PBM binding z-score of 0.479.
Turning to CCGACTGGGGCATAAGGTTAGCATAAGCCAGCCC, the PBM binding z-score was -0.721.
Take CGAACTAGGTTAGAACAGGACAGTGAAGGATGAT: the PBM binding z-score is 0.0179.
On to ATACCCAGGTGATCGTGAGGTCGTTGATACTAAC, for which the PBM binding z-score came to 0.432.
Same read-out and setting: the figure for TAGCCTAGGGCATGCGGGCCAGTATAGTGTCGGC is -1.55.
Take ATATGTAGGTTAGCTGTGGTCATTCAGACTAGGC: the PBM binding z-score turned out to be 0.139.
On to TCTAGCAGGCCAGAGAGTCACTCAAGAGGTACGG, for which the PBM binding z-score was -0.229.

The values are drawn from the supplement of paper PMC6555819.
